# Measurements as given in publication PMC7862700, “An all-to-all approach to the identification of sequence-specific readers for epigenetic DNA modifications on cytosine”.
# Tests used:
# Assay in all cases: DAPPL (digital affinity profiling via proximity ligation, sequencing); 10 mM Tris-HCl pH 7.5, 50 mM NaCl, 1 mM DTT, 4% glycerol, room temperature, 30 min; GST-TFs on glutathione beads, 16-mer random dsDNA library, 0.1% formaldehyde crosslink after washing; high values mean tight binding
# FLI1 = target: T1, FLI1 (Homo sapiens, UniProt Q01543 1-452); conditions: protein: recombinant; tags: N-terminal GST; dsDNA, one strand shown
# T1 sequence: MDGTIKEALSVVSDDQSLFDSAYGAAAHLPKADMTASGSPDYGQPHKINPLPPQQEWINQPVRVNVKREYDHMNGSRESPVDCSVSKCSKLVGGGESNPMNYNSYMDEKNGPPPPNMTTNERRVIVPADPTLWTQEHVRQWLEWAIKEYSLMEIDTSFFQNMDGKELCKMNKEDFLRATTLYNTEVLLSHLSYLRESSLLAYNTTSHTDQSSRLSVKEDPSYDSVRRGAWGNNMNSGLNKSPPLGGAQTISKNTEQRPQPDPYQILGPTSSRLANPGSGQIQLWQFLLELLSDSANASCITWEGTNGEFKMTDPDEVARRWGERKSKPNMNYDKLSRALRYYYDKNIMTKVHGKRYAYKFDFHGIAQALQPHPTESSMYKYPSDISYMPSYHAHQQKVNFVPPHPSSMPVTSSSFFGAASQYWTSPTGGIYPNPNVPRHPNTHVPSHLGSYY
# Summary of the method: (§1)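 GST fusions of human transcription factors were expressed in yeast and captured with glutathione beads. Once given DNA barcodes and pooled alongside a tag-only sample, they were incubated for 30 min at room temperature with 200 nmole of a random double-stranded 16-mer DNA library in Tris/NaCl/DTT/glycerol buffer, then washed, crosslinked (0.1% formaldehyde), proximity-ligated, PCR-amplified and sequenced on an Illumina NextSeq500. The binding signal of each hexamer is its read frequency for a factor divided by its frequency for the tag-only sample.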
# ELK1 = target: T2, ELK1 (Homo sapiens, UniProt P19419 1-428); conditions: protein: recombinant; tags: N-terminal GST; dsDNA, one strand shown
# T2 sequence: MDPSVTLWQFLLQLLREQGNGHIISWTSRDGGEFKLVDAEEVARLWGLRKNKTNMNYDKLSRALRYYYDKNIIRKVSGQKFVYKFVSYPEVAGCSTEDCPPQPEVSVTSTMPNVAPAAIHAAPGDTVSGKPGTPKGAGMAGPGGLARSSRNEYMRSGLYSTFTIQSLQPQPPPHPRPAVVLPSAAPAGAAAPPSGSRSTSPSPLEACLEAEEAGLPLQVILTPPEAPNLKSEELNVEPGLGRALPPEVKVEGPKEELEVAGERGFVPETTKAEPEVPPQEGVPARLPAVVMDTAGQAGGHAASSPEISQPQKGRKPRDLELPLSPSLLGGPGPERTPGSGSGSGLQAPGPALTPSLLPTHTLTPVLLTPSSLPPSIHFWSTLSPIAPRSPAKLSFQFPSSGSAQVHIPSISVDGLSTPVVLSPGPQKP
# Summary of the method: as §1
# GABPA = target: T3, GABPA (Homo sapiens, UniProt Q06546 1-454); conditions: protein: recombinant; tags: N-terminal GST; dsDNA, one strand shown
# T3 sequence: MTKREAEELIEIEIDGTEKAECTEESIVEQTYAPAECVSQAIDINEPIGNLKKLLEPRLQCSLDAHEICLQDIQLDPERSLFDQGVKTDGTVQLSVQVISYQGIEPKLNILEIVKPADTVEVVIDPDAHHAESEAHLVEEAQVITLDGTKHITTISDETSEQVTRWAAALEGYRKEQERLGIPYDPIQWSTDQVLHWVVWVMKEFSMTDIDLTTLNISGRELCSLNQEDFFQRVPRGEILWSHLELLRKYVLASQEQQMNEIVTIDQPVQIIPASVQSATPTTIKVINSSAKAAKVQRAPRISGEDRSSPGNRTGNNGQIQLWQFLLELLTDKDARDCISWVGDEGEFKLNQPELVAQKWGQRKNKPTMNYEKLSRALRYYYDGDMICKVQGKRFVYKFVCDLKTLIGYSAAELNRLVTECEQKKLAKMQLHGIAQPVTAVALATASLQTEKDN
# Summary of the method: as §1
# ERG = target: T4, ERG (Homo sapiens, UniProt P11308 1-479); conditions: protein: recombinant; tags: N-terminal GST; dsDNA, one strand shown
# T4 sequence: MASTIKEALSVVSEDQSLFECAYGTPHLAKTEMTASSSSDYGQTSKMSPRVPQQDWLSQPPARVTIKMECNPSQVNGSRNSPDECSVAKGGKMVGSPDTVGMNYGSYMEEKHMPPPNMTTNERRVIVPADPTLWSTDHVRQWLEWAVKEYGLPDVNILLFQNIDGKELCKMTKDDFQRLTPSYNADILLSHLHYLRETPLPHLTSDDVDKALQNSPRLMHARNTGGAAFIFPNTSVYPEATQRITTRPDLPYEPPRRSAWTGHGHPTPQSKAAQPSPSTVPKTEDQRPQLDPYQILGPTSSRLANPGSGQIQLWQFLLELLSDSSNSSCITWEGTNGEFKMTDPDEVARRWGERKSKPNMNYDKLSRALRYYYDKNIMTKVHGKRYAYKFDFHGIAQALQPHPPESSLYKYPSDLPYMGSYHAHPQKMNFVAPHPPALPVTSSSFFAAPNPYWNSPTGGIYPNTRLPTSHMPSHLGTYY
# Summary of the method: as §1
# ELF1 = ELF1 (Homo sapiens, UniProt P32519 1-619); conditions: protein: recombinant; tags: N-terminal GST; dsDNA, one strand shown
# Sequence of ELF1 (P32519 whole entry): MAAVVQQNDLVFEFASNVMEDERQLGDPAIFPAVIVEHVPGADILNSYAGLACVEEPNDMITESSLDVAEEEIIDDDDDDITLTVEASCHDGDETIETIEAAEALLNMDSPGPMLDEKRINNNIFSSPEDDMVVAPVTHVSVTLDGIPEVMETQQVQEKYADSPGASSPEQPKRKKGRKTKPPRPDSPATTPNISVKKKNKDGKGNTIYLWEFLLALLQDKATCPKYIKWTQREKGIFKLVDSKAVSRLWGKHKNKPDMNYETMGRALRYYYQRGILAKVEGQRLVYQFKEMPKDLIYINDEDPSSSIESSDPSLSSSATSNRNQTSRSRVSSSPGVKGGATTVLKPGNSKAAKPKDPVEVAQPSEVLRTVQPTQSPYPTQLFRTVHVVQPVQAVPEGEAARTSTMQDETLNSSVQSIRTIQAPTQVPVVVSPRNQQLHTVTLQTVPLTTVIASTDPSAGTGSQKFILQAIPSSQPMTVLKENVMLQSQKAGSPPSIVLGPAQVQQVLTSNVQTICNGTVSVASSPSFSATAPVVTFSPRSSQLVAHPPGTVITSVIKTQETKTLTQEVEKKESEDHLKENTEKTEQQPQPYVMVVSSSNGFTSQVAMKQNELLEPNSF
# Summary of the method: as §1
# EHF = target: T5, EHF (Homo sapiens, UniProt Q9NZC4 1-300); conditions: protein: recombinant; tags: N-terminal GST; dsDNA, one strand shown
# T5 sequence: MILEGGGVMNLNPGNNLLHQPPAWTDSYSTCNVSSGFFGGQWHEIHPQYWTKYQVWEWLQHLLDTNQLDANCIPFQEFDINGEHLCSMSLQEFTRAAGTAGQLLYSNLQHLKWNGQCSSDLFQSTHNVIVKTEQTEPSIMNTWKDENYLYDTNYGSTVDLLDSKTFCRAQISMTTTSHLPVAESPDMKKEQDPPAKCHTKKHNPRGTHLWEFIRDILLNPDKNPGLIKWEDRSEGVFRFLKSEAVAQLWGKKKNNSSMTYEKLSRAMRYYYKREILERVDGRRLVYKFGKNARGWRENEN
# Summary of the method: as §1
# SPI1 = SPI1 (Homo sapiens, UniProt P17947 1-270); conditions: protein: recombinant; tags: N-terminal GST; dsDNA, one strand shown
# Summary of the method: as §1
# SPIB = SPIB (Homo sapiens, UniProt Q01892 1-262); conditions: protein: recombinant; tags: N-terminal GST; dsDNA, one strand shown
# Sequence of SPIB (Q01892 whole entry): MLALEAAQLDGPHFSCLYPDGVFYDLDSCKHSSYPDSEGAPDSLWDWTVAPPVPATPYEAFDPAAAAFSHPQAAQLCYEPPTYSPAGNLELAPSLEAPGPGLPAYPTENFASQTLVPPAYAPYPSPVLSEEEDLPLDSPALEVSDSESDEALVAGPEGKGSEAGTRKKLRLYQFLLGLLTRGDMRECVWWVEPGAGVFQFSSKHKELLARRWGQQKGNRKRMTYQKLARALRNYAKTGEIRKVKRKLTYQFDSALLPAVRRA
# Summary of the method: as §1
# ELK3 = target: T6, ELK3 (Homo sapiens, UniProt P41970 1-407); conditions: protein: recombinant; tags: N-terminal GST; dsDNA, one strand shown
# T6 sequence: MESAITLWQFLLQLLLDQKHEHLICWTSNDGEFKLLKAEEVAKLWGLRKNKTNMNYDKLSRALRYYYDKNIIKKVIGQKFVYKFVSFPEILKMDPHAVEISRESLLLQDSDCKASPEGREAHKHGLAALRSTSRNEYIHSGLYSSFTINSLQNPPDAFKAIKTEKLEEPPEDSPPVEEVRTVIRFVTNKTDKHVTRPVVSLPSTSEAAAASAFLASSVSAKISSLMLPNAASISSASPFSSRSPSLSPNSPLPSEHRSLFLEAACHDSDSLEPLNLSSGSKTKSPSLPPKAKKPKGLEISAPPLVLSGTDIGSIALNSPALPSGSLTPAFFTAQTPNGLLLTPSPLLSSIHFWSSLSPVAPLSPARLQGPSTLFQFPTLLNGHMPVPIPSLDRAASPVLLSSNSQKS
# Summary of the method: as §1
# FEV = target: T7, FEV (Homo sapiens, UniProt Q99581 1-238); conditions: protein: recombinant; tags: N-terminal GST; dsDNA, one strand shown
# T7 sequence: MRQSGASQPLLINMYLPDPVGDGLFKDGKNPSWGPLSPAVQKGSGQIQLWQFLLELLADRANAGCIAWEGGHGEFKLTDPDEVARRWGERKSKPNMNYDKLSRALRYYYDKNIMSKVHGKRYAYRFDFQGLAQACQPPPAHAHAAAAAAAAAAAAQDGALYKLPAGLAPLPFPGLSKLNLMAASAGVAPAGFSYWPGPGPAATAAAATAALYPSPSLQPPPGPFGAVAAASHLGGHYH
# Summary of the method: as §1
# ETV5 = ETV5 (Homo sapiens, UniProt P41161 1-510); conditions: protein: recombinant; tags: N-terminal GST; dsDNA, one strand shown
# Sequence of ETV5 (P41161 whole entry): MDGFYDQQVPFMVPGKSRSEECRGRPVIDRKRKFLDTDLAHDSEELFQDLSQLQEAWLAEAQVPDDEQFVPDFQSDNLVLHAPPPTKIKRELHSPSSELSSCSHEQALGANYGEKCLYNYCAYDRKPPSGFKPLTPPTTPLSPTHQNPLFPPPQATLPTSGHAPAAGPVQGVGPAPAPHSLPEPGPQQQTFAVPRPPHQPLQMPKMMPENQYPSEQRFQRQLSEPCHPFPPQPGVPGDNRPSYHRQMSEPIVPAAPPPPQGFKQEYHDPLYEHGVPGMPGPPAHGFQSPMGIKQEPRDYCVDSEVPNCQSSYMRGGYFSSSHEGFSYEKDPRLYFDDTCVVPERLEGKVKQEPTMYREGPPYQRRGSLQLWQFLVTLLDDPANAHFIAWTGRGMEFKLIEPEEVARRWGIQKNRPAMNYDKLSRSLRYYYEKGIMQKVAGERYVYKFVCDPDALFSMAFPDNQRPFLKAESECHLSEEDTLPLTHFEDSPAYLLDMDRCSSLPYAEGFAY
# Summary of the method: as §1
# HSF1 = HSF1 (Homo sapiens, UniProt Q00613 1-529); conditions: protein: recombinant; tags: N-terminal GST; chain copies: 3; dsDNA, one strand shown
# Sequence of HSF1 (Q00613 whole entry): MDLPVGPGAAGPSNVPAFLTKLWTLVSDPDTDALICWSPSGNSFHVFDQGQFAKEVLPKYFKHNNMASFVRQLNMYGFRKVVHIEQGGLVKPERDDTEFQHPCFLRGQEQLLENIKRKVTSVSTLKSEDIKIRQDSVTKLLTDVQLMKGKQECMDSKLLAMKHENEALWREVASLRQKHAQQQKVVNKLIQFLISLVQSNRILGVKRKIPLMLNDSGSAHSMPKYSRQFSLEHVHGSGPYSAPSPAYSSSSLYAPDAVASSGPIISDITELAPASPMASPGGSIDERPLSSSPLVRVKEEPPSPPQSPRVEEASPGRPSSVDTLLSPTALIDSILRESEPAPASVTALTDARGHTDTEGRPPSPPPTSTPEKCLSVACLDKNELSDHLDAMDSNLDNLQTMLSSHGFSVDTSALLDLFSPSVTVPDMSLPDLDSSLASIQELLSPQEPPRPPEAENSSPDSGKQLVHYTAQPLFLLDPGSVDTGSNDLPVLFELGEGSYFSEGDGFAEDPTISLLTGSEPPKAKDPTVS
# Summary of the method: as §1
# SPIC = target: T8, SPIC (Homo sapiens, UniProt Q8N5J4 1-248); conditions: protein: recombinant; tags: N-terminal GST; dsDNA, one strand shown
# T8 sequence: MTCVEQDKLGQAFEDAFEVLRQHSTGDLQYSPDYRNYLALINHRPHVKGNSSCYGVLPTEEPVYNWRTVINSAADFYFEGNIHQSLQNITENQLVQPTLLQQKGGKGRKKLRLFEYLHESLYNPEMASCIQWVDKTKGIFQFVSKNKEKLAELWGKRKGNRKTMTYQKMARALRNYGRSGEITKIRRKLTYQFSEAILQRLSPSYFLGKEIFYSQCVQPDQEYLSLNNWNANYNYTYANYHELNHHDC
# Summary of the method: as §1
# ELF4 = ELF4 (Homo sapiens, UniProt Q99607 1-663); conditions: protein: recombinant; tags: N-terminal GST; dsDNA, one strand shown
# Sequence of ELF4 (Q99607 whole entry): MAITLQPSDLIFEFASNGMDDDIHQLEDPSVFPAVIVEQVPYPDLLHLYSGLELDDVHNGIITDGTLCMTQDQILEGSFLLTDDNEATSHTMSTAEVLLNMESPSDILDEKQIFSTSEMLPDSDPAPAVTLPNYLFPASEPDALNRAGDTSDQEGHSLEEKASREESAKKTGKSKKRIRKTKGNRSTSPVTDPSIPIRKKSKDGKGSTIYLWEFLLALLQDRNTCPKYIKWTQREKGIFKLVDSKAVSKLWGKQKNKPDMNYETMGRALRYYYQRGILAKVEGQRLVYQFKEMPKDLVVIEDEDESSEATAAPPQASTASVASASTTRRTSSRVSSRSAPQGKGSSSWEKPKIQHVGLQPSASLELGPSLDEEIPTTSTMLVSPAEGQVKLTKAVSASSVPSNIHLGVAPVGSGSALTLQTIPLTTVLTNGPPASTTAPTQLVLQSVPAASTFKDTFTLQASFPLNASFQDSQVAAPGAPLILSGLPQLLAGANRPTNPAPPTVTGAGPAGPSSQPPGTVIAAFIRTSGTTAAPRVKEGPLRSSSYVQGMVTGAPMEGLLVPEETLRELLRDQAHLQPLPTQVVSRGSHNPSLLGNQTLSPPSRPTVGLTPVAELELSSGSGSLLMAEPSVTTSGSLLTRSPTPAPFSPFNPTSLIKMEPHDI
# Summary of the method: as §1
# ELK4 = target: T9, ELK4 (Homo sapiens, UniProt P28324-2 1-405); conditions: protein: recombinant; tags: N-terminal GST; dsDNA, one strand shown
# T9 sequence: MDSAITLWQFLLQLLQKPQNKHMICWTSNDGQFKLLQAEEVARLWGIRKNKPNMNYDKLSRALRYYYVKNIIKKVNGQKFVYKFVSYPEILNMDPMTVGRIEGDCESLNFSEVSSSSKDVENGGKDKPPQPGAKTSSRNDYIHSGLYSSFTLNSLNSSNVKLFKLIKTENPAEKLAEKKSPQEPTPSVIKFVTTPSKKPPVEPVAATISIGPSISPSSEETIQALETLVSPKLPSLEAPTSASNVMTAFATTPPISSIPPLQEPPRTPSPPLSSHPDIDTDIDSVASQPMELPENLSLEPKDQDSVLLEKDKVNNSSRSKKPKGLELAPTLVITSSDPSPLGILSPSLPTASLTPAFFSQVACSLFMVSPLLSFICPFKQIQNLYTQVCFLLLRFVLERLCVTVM
# Summary of the method: as §1
# ETV2 = target: T10, ETV2 (Homo sapiens, UniProt O00321 1-342); conditions: protein: recombinant; tags: N-terminal GST; dsDNA, one strand shown
# T10 sequence: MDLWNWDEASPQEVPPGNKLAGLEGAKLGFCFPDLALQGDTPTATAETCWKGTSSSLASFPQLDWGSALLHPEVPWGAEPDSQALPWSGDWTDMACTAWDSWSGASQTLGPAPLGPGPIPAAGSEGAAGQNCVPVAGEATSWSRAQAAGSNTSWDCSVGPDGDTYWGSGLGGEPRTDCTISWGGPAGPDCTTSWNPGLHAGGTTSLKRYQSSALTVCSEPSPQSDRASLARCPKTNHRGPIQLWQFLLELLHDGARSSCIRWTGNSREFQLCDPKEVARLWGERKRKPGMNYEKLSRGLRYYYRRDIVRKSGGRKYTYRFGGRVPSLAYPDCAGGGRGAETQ
# Summary of the method: as §1
# ELF3 = target: T11, ELF3 (Homo sapiens, UniProt P78545 1-371); conditions: protein: recombinant; tags: N-terminal GST; dsDNA, one strand shown
# T11 sequence: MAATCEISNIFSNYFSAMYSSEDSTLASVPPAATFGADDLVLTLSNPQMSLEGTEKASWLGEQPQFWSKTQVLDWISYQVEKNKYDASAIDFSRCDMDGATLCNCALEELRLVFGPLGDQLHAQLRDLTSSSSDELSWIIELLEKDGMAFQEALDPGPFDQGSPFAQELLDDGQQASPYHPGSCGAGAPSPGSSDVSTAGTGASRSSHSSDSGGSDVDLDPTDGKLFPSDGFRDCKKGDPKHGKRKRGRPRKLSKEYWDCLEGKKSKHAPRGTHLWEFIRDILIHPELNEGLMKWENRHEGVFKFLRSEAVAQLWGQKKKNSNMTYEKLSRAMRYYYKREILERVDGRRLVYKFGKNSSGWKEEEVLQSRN
# Summary of the method: as §1
# CRX = CRX (Homo sapiens, UniProt O43186 1-299); conditions: protein: recombinant; tags: N-terminal GST; dsDNA, one strand shown
# Sequence of CRX (O43186 whole entry): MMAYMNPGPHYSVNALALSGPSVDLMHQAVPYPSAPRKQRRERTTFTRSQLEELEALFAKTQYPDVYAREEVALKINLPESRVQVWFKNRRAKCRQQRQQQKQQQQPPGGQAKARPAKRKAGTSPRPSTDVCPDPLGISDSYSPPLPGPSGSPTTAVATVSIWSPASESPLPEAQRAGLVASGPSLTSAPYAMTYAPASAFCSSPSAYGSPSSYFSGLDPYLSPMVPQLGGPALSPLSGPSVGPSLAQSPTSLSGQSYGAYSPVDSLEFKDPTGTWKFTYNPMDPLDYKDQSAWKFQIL
# Summary of the method: as §1
# ETV1 = ETV1 (Homo sapiens, UniProt P50549 1-477); conditions: protein: recombinant; tags: N-terminal GST; dsDNA, one strand shown
# Sequence of ETV1 (P50549 whole entry): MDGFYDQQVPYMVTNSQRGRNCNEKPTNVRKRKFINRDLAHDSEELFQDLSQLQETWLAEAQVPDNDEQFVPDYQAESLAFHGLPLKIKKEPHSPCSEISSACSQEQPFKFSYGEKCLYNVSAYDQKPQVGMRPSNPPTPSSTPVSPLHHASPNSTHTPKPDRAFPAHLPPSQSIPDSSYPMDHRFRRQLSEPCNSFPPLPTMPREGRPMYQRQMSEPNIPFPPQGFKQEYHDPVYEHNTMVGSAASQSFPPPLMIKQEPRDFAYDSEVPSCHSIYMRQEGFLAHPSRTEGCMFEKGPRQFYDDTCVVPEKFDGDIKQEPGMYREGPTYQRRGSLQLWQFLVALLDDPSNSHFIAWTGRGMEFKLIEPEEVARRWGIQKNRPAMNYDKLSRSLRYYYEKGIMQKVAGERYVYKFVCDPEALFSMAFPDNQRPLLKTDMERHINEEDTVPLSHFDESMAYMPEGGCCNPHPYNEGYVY
# Summary of the method: as §1
sequence,measurement,setting,value
ATCTTC,binding signal,FLI1,"1.68 fold enrichment (6-mer frequency, TF over GST control)"
same,binding signal,ELK1,"1.52 fold enrichment (6-mer frequency, TF over GST control)"
same,binding signal,GABPA,"1.48 fold enrichment (6-mer frequency, TF over GST control)"
same,binding signal,ERG,"1.51 fold enrichment (6-mer frequency, TF over GST control)"
same,binding signal,ELF1,"1.64 fold enrichment (6-mer frequency, TF over GST control)"
same,binding signal,EHF,"1.46 fold enrichment (6-mer frequency, TF over GST control)"
same,binding signal,SPI1,"1.52 fold enrichment (6-mer frequency, TF over GST control)"
same,binding signal,SPIB,"1.6 fold enrichment (6-mer frequency, TF over GST control)"
same,binding signal,ELK3,"1.59 fold enrichment (6-mer frequency, TF over GST control)"
same,binding signal,FEV,"1.39 fold enrichment (6-mer frequency, TF over GST control)"
same,binding signal,ETV5,"1.6 fold enrichment (6-mer frequency, TF over GST control)"
same,binding signal,HSF1,"2.15 fold enrichment (6-mer frequency, TF over GST control)"
same,binding signal,SPIC,"1.49 fold enrichment (6-mer frequency, TF over GST control)"
same,binding signal,ELF4,"1.31 fold enrichment (6-mer frequency, TF over GST control)"
same,binding signal,ELK4,"1.56 fold enrichment (6-mer frequency, TF over GST control)"
same,binding signal,ETV2,"1.75 fold enrichment (6-mer frequency, TF over GST control)"
same,binding signal,ELF3,"1.69 fold enrichment (6-mer frequency, TF over GST control)"
same,binding signal,CRX,"1.98 fold enrichment (6-mer frequency, TF over GST control)"
same,binding signal,ETV1,"1.63 fold enrichment (6-mer frequency, TF over GST control)"
